The values that follow come from PubChem BioAssay (EPA / NIEHS).

Each structure is given as a SMILES string. Results filed as inconclusive are left out. Some structures have more than one record in an assay (separate samples or runs), and their calls can disagree. Calls of active or inactive are those of the source. The calls were made as follows, unless noted: active = hit-call score of the fitted dose curve at least 0.9, where 1 is the maximum; inconclusive = response in the unintended direction; inactive = score below 0.9.

In assay [1] the test system is turtle Thyroid Hormone Receptor, alpha (TRa), gene 101949057. Kind of assay: ATG_trTRa_XSP2: Attagene TRANS-FACTORIAL Multi-Species (XSP1) HepG2 Assay for turtle Thyroid Hormone Receptor, alpha (TRa) (AID 2283834).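 Also: hits raise reporter mRNA over the DMSO baseline so AC50 marks activators.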 In a few lines: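 Transfection of HepG2 with multiple reporter transcription units, then chemical dosing for 24 h. Total RNA was reverse-transcribed, reporter sequences PCR-amplified and FAM-labelled, then sized by capillary electrophoresis. DMSO served as baseline.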

Assay [2] is described as follows: ATG_M_61_XSP2: Attagene TRANS-FACTORIAL Multi-Species (XSP2) HepG2 Assay for M61 Transcription Factor (Internal Marker) (AID 2283835; active = hit-call score of the fitted dose curve at least 0.9, where 1 is the maximum; inactive = score below 0.9;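 also: active means a rise in signal above the DMSO baseline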). In a few lines: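 HepG2 cells transiently transfected with multiple GAL4-UAS reporter units; reporter mRNA measured 24 h after dosing by RT-PCR, fluorescent labelling and capillary electrophoresis. Medium contained 3 nM 6-alpha-fluorotestosterone and 1.5 nM norgestrel; internal marker, DMSO baseline.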

In assay [3] the target is zebrafish Thyroid Hormone Receptor beta (TRb), thrb (gene 30607) (UniProt Q9PVE4). Kind of assay: ATG_zfTRb_XSP2: Attagene TRANS-FACTORIAL Multi-Species (XSP1) HepG2 Assay for zebrafish Thyroid Hormone Receptor beta (TRb) (AID 2283836). In a few lines:
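HepG2 cells transiently transfected with chimeric zebrafish TRb-GAL4 reporter units, dosed 24 h with 3 nM 6-alpha-fluorotestosterone and 1.5 nM norgestrel present. Reporter mRNA quantified by RT-PCR and capillary electrophoresis; gain fitted against DMSO.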

The target in assay [4] is human Thyroid hormone Receptor alpha (TRa), THRA (gene 7067) (UniProt P10827). The experiment in a line: ATG_hTRa_XSP2: Attagene TRANS-FACTORIAL Multi-Species (XSP2) HepG2 Assay for human Thyroid hormone Receptor alpha (TRa) (AID 2283838). The method, boiled down:
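HepG2 cells were transiently transfected with GAL4-UAS reporter units for chimeric human TRa-Gal4 and dosed for 24 hours, with 3 nM 6-alpha-fluorotestosterone and 1.5 nM norgestrel present. Reporter mRNA was quantified by RT-PCR, FAM labelling and capillary electrophoresis, with gain of signal fitted versus DMSO.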

Assay [5] addresses human Thyroid hormone Receptor beta (TRb), THRB (gene 7068) (UniProt P10828). Kind of assay: ATG_hTRb_XSP2: Attagene TRANS-FACTORIAL Multi-Species (XSP2) HepG2 Assay for human Thyroid hormone Receptor beta (TRb) (AID 2283840).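 Also: actives raise reporter mRNA so potency reflects agonist-like gain of signal.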 The method, boiled down:
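Transient transfection of human HepG2 with multi-species NR-Gal4/GAL4-UAS reporter constructs; 24 h compound treatment; RNA isolation, reverse transcription, PCR and HpaI digest; capillary electrophoresis of labeled fragments; activity fitted upward versus DMSO.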

Assay [6] deals with Sodium/Iodide Symporter (NIS), SLC5A5 (gene 6528). The experiment in a line: CPHEA_Stoker_NIS_Inhibition_RAIU: CPHEA's Radioactive Iodide Uptake (RAIU) Assay for Sodium/Iodide Symporter (NIS) Inhibition, Stoker and Laws Labs (AID 2283841). The method, boiled down:
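Test chemicals, six concentrations from 0.001 to 100uM in 0.5% DMSO, were co-incubated with carrier-free 125I (final 329pM) on hNIS-HEK293T-EPA monolayers in pH 7.4 HEPES-buffered HBSS. Plates stood 2 hours at room temperature, then were washed cold and counted.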

Assay [7] concerns the target Nuclear receptor subfamily 1 group I member 2 (Mus musculus) (UniProt O54915). The experiment in a line: ATG_mPXR_XSP2: Attagene TRANS-FACTORIAL Multi-Species (XSP1) HepG2 Assay for mouse Pregnane X Receptor (PXR) (AID 2283831). The method, boiled down:
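Reporter transcripts were quantified by RT-PCR, FAM primer extension, HpaI digestion and capillary electrophoresis after 24 h of chemical exposure in transiently transfected HepG2 cells carrying chimeric receptor-GAL4 constructs; DMSO served as baseline.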

Assay [8] has as its target zebrafish Thyroid Hormone Receptor alpha (TRa), thraa (gene 30670) (UniProt Q98867). The experiment in a line: ATG_zfTRa_XSP2: Attagene TRANS-FACTORIAL Multi-Species (XSP1) HepG2 Assay for zebrafish Thyroid Hormone Receptor alpha (TRa) (AID 2283832).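 Also: actives raise zebrafish TRa-Gal4 reporter transcript above DMSO baseline.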 In a few lines: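 HepG2 transiently transfected with GAL4-UAS reporter units and chimeric zebrafish TRa-Gal4; reporter mRNA quantified after 24 h dosing by RT-PCR, HpaI digestion and capillary electrophoresis fluorescence. Gain of signal vs DMSO; XSP2 medium contains 3 nM 6-alpha-fluorotestosterone, 1.5 nM norgestrel.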

Assay [9] relates to zebrafish Peroxisome Proliferator-activated Receptor gamma (PPARg), gene 557037. Kind of assay: ATG_zfPPARg_XSP2: Attagene TRANS-FACTORIAL Multi-Species (XSP2) HepG2 Assay for zebrafish Peroxisome Proliferator-activated Receptor gamma (PPARg) (AID 2283833).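 Also: actives increase reporter signal over DMSO so AC50 reflects activation.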 The method, boiled down:
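Multi-species TRANS format in HepG2, 24 h dosing; medium also contained 3 nM 6-alpha-fluorotestosterone and 1.5 nM norgestrel to stimulate androgen receptor. Zebrafish PPARg-GAL4 induced reporter mRNA was measured by RT-PCR/capillary electrophoresis.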

Assay [10] in a line: ATG_XTT_Cytotoxicity_XSP2: Cytotoxicity Assessment in the Attagene TRANS-FACTORIAL Multi-Species (XSP2) HepG2 Assay (AID 2283837). The method, boiled down:
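HepG2 cells, transiently transfected with multiple reporter constructs, exposed to chemical for 24 h. Cell number assessed with XTT fluorescence read-out; loss of signal fitted relative to DMSO.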

One may read the AC50 as the midpoint of the concentration-response curve, whichever way the signal moves.

Chain of Nuclear receptor subfamily 1 group I member 2 (Mus musculus) (O54915 whole entry, looked up, the tested form may be a part): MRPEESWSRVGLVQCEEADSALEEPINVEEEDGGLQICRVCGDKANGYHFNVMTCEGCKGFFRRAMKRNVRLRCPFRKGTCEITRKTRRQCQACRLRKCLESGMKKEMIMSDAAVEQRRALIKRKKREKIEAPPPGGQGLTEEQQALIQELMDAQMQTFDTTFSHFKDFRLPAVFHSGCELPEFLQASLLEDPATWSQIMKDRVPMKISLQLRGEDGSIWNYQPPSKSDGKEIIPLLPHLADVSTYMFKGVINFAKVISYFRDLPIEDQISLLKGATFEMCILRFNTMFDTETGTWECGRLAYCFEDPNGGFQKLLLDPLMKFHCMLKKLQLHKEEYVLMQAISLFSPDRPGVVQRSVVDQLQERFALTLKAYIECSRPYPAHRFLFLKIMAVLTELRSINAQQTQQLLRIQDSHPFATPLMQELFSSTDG
Chain of human Thyroid hormone Receptor beta (TRb), THRB (gene 7068) (P10828 whole entry, looked up, the tested form may be a part): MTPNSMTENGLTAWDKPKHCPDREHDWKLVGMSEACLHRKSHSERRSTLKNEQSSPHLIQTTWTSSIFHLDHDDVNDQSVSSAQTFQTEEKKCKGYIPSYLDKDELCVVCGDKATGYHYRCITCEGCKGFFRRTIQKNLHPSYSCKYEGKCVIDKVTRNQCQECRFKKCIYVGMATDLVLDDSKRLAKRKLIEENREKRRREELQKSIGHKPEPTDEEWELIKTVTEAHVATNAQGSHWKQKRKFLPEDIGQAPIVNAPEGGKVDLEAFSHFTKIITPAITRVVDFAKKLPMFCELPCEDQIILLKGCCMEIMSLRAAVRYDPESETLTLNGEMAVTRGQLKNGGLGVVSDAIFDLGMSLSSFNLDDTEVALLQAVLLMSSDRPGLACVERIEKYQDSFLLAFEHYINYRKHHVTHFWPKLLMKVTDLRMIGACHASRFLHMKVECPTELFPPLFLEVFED
Chain of human Thyroid hormone Receptor alpha (TRa), THRA (gene 7067) (P10827 whole entry, looked up, the tested form may be a part): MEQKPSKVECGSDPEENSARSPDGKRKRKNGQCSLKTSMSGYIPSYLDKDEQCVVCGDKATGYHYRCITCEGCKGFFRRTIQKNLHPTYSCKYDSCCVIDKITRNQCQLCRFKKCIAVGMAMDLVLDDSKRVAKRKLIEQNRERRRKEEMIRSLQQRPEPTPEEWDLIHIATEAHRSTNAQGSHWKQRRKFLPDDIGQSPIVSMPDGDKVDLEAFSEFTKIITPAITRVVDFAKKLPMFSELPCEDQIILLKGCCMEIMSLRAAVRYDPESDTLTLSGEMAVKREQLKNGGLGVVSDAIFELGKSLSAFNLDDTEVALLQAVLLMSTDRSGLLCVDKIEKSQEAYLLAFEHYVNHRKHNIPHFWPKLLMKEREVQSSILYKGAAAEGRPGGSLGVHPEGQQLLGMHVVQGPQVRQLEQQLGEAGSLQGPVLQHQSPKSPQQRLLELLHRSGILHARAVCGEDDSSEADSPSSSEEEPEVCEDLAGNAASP
Chain of zebrafish Thyroid Hormone Receptor beta (TRb), thrb (gene 30607) (Q9PVE4 whole entry, looked up, the tested form may be a part): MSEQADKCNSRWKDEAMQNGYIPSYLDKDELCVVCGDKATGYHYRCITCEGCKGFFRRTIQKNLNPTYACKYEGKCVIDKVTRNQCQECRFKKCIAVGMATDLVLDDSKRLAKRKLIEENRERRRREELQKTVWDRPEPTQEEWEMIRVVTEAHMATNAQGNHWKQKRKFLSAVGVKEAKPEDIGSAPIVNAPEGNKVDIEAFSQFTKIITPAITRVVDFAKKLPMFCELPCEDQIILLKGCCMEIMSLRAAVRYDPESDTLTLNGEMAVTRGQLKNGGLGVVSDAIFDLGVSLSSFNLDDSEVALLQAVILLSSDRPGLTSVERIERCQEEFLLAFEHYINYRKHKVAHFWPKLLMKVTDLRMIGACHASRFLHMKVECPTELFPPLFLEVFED
Chain of zebrafish Thyroid Hormone Receptor alpha (TRa), thraa (gene 30670) (Q98867 whole entry, looked up, the tested form may be a part): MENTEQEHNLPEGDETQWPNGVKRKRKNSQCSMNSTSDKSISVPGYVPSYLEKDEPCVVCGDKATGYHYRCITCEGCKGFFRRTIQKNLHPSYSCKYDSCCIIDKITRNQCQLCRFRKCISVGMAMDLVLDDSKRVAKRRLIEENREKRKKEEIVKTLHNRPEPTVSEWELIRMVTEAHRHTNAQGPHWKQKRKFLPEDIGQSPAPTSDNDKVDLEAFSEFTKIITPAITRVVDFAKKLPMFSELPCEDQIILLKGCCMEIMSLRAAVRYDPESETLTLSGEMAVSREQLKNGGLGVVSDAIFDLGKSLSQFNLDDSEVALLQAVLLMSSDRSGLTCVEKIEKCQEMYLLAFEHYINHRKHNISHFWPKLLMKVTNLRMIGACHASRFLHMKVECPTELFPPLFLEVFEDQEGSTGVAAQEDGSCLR

As for `CC(C)(c1ccccc1)c1ccc(O)cc1`, the call in [1], in assay [2], in [3], in assay [4], in assay [5] and in assay [6] was inactive.
In the case of `C[C@]12CCC(=O)C=C1CC[C@@H]1[C@@H]2CC[C@@]2(C)[C@H]1CC[C@]2(C)O`, the result in [1], in assay [2], in [4] and in assay [5] was inactive.
As for `Cc1cc(-c2ccc(N)c(C)c2)ccc1N`, the AC50 is 5.2 µM (active) in assay [7] and 10.8 µM (active) in [9]. Also, the compound was classed as inactive in assay [7], in [8], in assay [9], in assay [1], in assay [3] and in assay [10]. For the same compound, the compound was classed as inactive in assay [4] and in assay [5].
On to `ClC1=C(Cl)[C@]2(Cl)[C@@H]3[C@@H](Cl)[C@H]4O[C@H]4[C@@H]3C1(Cl)C2(Cl)Cl`, for which, in assay [6], the outcome was inactive.
Turning to `CCC(=O)O[C@H]1CC[C@H]2[C@@H]3CCC4=CC(=O)CC[C@]4(C)[C@H]3CC[C@]12C`, the result in [1], in assay [2], in [3], in assay [4], in assay [5] and in [6] was inactive. The AC50 in assay [5] was 0.157 µM (active).
Consider `O=C(O)C(F)(F)C(F)(F)C(F)(F)C(F)(F)C(F)(F)C(F)(F)C(F)(F)C(F)(F)F`, for which, in assay [6], the AC50 was 12 µM (active).
As to `C[C@]12CCC(=O)C=C1CC[C@@H]1[C@@H]2CC[C@]2(C)C(=O)CC[C@@H]12`, the call in [7], in assay [1], in [2], in assay [3], in assay [4] and in [5] was inactive.
Regarding `Oc1ccc(C(c2ccc(O)cc2)(C(F)(F)F)C(F)(F)F)cc1`, the compound was called inactive in assay [7], in assay [8], in assay [9], in [1] and in assay [6].
Take `O=C(O)C(F)(F)C(F)(F)C(F)(F)C(F)(F)C(F)(F)F`: the outcome in assay [6] was inactive.
Turning to `O=S(=O)(O)C(F)(F)C(F)(F)C(F)(F)C(F)(F)F`, in assay [6], the result was inactive.
On to `NS(=O)(=O)C(F)(F)C(F)(F)C(F)(F)C(F)(F)C(F)(F)C(F)(F)C(F)(F)C(F)(F)F`, for which the result in assay [6] was inactive.
For `CC(c1ccc(O)cc1)(c1ccc(O)cc1)c1ccc(O)cc1`, the compound was called inactive in assay [8], in [9], in assay [1], in [2], in assay [3] and in [5].
As for `CCCCCCCCCC[N+](C)(C)CCCCCCCCCC`, in [6], the outcome was inactive.
On to `Cc1cccc(C)c1N`, for which, in [6], the result was inactive.
In the case of `O=C(O)C(F)(F)C(F)(F)C(F)(F)C(F)(F)C(F)(F)C(F)(F)C(F)(F)C(F)(F)C(F)(F)F`, in assay [6], the AC50 is 12.8 µM (active) and the result was inactive.
Take `CCSC(=O)N(CC)C1CCCCC1`: the outcome in assay [6] was inactive.
Take `CO/C=C(/C(=O)OC)c1ccccc1COc1cccc(C(F)(F)F)n1`: the outcome in assay [6] was inactive.
Same read-out and setting: next, `CCC(C)(c1ccc(O)cc1)c1ccc(O)cc1`: “inactive”.
